Measurements reported in the supplement of paper PMC6555819.

Key:
Experiment in all cases: PBM binding z-score (relative to random genomic background probes); higher = stronger binding; sequences stand for … in GC…GCGATTGACAGCGTAGAATGAAGG
[1] = test system: FXR:RXRa (NR concentration 270 nM, RXRa partner concentration 90 nM)
How it was run: (§1)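 Probes were double-stranded and carried 34-nt variable regions with direct-repeat seeds, single-nucleotide variants, half-site ablations and random human genomic background sequences, printed on custom Agilent 4×180K protein-binding microarrays. Arrays were incubated 1 h with ligand-free nuclear receptor dimers in PBS pH 7.4, 2% milk, 0.02% Triton X-100, 1 mM DTT, 0.2 mg/mL BSA and 0.4 mg/ml salmon testes DNA. Antibodies against each partner (one per run) detected binding, and scanned fluorescence was regression-normalized. Binding z-scores use the random background probes as reference.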

[2] = test system: LXRa:RXRa (NR concentration 270 nM, RXRa partner concentration 90 nM)
How it was run: as §1

[3] = test system: LXRa homodimer (NR concentration 270 nM)
How it was run: as §1

[4] = test system: LXRb:RXRa (NR concentration 270 nM, RXRa partner concentration 90 nM)
How it was run: as §1

[5] = test system: LXRb homodimer (NR concentration 270 nM)
How it was run: as §1

[6] = test system: PPARa:RXRa (NR concentration 270 nM, RXRa partner concentration 90 nM)
How it was run: as §1

[7] = test system: PPARg:RXRa (NR concentration 180 nM, RXRa partner concentration 90 nM)
How it was run: as §1

[8] = test system: PPARg:RXRa 270nM:90nM, anti-RXR (NR concentration 270 nM, RXRa partner concentration 90 nM)
How it was run: as §1

[9] = test system: PPARg:RXRa 30nM:10nM, anti-RXR (NR concentration 30 nM, RXRa partner concentration 10 nM)
How it was run: as §1

[10] = test system: PPARg:RXRa 90nM:30nM, anti-RXR (NR concentration 90 nM, RXRa partner concentration 30 nM)
How it was run: as §1

[11] = test system: PPARg:RXRa DBDmut IVT, anti-RXR (DBD mutation: RXRa K156A/R161A, NR concentration 270 nM, RXRa partner concentration 90 nM)
How it was run: as §1

[12] = test system: PPARg:RXRa IVT, anti-PPARg (NR concentration 270 nM, RXRa partner concentration 90 nM)
How it was run: as §1

[13] = test system: PPARg DBDmut:RXRa IVT, anti-PPARg (DBD mutation: PPARg1 K132A/R137A, NR concentration 270 nM, RXRa partner concentration 90 nM)
How it was run: as §1

[14] = test system: PPARg DBDmut IVT, anti-PPARg (DBD mutation: PPARg1 K132A/R137A, NR concentration 270 nM)
How it was run: as §1

[15] = test system: PPARg homodimer (NR concentration 180 nM)
How it was run: as §1

[16] = test system: PXR:RXRa (NR concentration 270 nM, RXRa partner concentration 90 nM)
How it was run: as §1

[17] = test system: PXR homodimer (NR concentration 270 nM)
How it was run: as §1

[18] = test system: RARa:RXR (NR concentration 270 nM, RXRa partner concentration 90 nM)
How it was run: as §1

[19] = test system: RARa homodimer (NR concentration 270 nM)
How it was run: as §1

[20] = test system: RARb:RXRa (NR concentration 270 nM, RXRa partner concentration 90 nM)
How it was run: as §1

Sequence	PBM binding z-score [1]	PBM binding z-score [2]	PBM binding z-score [3]	PBM binding z-score [4]	PBM binding z-score [5]	PBM binding z-score [6]	PBM binding z-score [7]	PBM binding z-score [8]	PBM binding z-score [9]	PBM binding z-score [10]	PBM binding z-score [11]	PBM binding z-score [12]	PBM binding z-score [13]	PBM binding z-score [14]	PBM binding z-score [15]	PBM binding z-score [16]	PBM binding z-score [17]	PBM binding z-score [18]	PBM binding z-score [19]	PBM binding z-score [20]
ACTATTAGTTGACTTAGGGCAAACGATACGACGC	0.00537	0.0216	0.165	0.185	0.529	0.325	1.17	0.319	0.276	0.322	0.0351	0.568	1.39	1.52	0.392	0.274	0.0698	0.533	0.0866	0.712
CCTGCTAGGTCAATGGTCATCTAAAGCAGCTCGC	2.9	2.28	0.085	1.68	0.00102	3.22	4.71	5.48	3.24	5.52	4.11	3.89	-0.358	-0.372	1.1	1.35	-0.609	2.05	-0.14	3.75
ATCTCTAGGTAAAGATAGTTGAGTGAATGCAAAT	0.323	0.358	-0.0172	0.23	0.435	0.437	0.538	0.246	0.222	0.29	2.14	1.82	1.87	0.639	0.295	0.221	0.497	0.592	1.46	-0.0235
TCTTGTAGATCAAGCAAGTTAAGAAAGCCTGAGT	0.00157	-0.0687	-0.36	-0.0255	-0.715	0.295	-0.623	1.01	2.4	1.72	1.73	0.172	-0.613	-0.0624	-0.466	0.15	0.419	0.014	-0.373	0.115
ATCTCCAGGTAAAGTTCAGTGAAAGATCGATAGA	1.54	2.1	1.98	1.55	1.25	2.02	1.2	2.62	1	1.91	0.492	0.889	1.11	0.586	1.7	2.32	2.13	1.81	1.45	2.78
AGAATGAGGTTACCAAAGATCAGGGTAACGCTTG	2.45	6.27	-0.1	3.22	-0.278	3.65	2.8	3.14	1.16	2.54	4.2	3.74	1.58	0.777	1.01	1.83	-0.213	2.59	-0.485	2.2
TATACAGGGTCGAAGGCCAGAGTACGAATGTCGA	1.27	1.32	-0.263	1.01	0.799	2.44	2.45	3.28	1.28	2.65	-0.348	1.5	1.05	0.465	0.74	1.01	-0.0237	1.61	-0.116	1.75
TCTAGTTGGTCAAAGGACACACACTCGAAATGCG	1.06	0.757	0.232	1.05	0.181	2.19	4.59	5.5	4.95	5.8	2.42	2.63	1.26	0.871	1.9	0.659	0.4	1.1	1.12	2.02
CCTACTGGGCCACGAAAGGACATTGATTCAGTGA	0.276	0.0312	0.0181	-0.441	-0.67	0.738	1.63	1.22	-0.124	0.606	4.98	5.21	0.3	-0.299	0.467	-0.024	-0.134	0.342	0.45	1.11
ATCTCTAGGTAAGACTCAGTTAAGTGAAGAACGC	0.573	0.359	0.508	0.191	0.75	0.00438	0.0664	-0.0342	0.242	-0.00989	1.7	1.21	0.936	1.52	0.709	0.115	0.648	0.211	1.29	0.0635
CTCGAAAGGTAGGTTGAGGTGAGTATACGGATAA	0.719	-0.128	-0.2	-0.0661	-0.508	0.424	0.0538	0.173	0.0647	0.104	-0.151	0.611	0.405	0.253	0.0947	0.293	-0.116	0.461	-0.0281	0.475
CGAACTAGCTCATTGACAGGACAGTGAATAGTAA	-0.457	-0.373	0.0523	-0.29	-0.335	-0.257	0.0799	-0.461	-0.245	-0.396	-0.0116	-0.052	0.48	0.24	-0.35	-0.133	0.129	0.164	0.183	-0.386
TCTAGTTGGTCAAATGTCACACACTCGAAATGCG	0.894	0.965	0.736	1.29	0.913	2.93	5.26	6.74	5.88	7.55	2.7	3.59	1.9	2.34	2.58	1.09	0.666	1.67	1.52	1.89
TCTATTAGTTGATTAGGGCAACCCAAACAGCGGA	0.851	0.543	0.334	0.826	0.771	1.09	0.509	1.97	3.86	2.89	1.83	1.56	1.32	1.89	0.811	0.65	0.299	0.776	1.44	0.917
TCTTGTAGATCAACAGGACGTTAAGAAAGATCGA	0.291	0.413	-0.398	0.173	-0.226	0.653	0.338	1.62	2.86	2.27	1.79	0.305	0.99	0.998	0.259	0.135	-0.241	0.574	0.262	-0.11
CCGACTGGGGCAGAAAGGTTATCATACCATCCGG	0.492	0.483	0.0667	0.849	-0.748	2.05	1.7	2.27	0.694	2.13	1.78	1.73	-1.01	-1.06	0.664	0.873	0.149	1.85	-0.196	1.68
CGAACTAGGTCAGAACAGGACAGGGAAGGATGAT	1.5	1.01	0.0984	0.515	-0.138	3.4	5.45	4.61	1.99	3.65	7.1	7.39	2	3.12	1.1	0.778	0.31	2.03	0.307	3.02
CATACAGGGTCAGCTAGGCCATAGTAGGGACGGC	4.59	3.07	-0.118	2.31	0.267	4.32	3.69	2.95	1.21	1.9	0.879	2.3	0.763	0.466	1.7	2.69	0.334	3.47	0.85	4.01
CCGAGTAGGTAATGGGGCATTCAGGCAACGGTGA	-0.324	-0.287	-0.342	-0.153	-0.666	1.73	3.13	4.63	2.99	4.57	3.06	3.08	-0.988	-0.54	0.397	-0.417	-0.151	-0.249	-0.452	0.118
ACTTACGGGTCAACGAGGTTCTAGCACGCGTATA	6.65	4.04	0.325	3.66	0.336	5.59	5.12	4.83	1.82	3.67	3.33	3.8	1.11	0.889	2.64	4.32	0.435	4.17	0.866	4.12
CAGCCTAGGTCAGGGCAAGTATAGGAGGAACGTT	2.01	1.35	-0.33	0.587	-1.01	2.23	1.32	1.24	-0.349	0.306	1.79	2	-0.618	-1.17	0.755	0.56	-0.274	1.19	-0.273	3.7
TCAGAGAGGTGAAGGTAACTCAGGTACGCAGTCG	1.22	2.12	-0.198	0.909	-0.432	2.27	1.23	2.64	3.84	3.09	3.17	2.38	0.0231	-0.235	0.67	0.893	-0.409	1.49	-0.115	2.07
TCATATAGGTAAATGCCAGGTGAAAGTCCGATCT	1.31	1.12	0.378	0.902	0.0242	1.62	0.873	2.48	3.67	3.1	4.32	2.79	1.11	0.542	0.867	0.553	0.292	1.21	0.678	0.624
TGTCAAAGTTCAAAGGTAACGAAAGTATCCACAC	7.51	6.49	4.27	5.02	1.67	6.08	9.12	7.76	6.04	7.45	0.62	4.53	1.27	1.66	3.32	5.76	3.79	6.83	1.29	5.22
AGAATGAGGTTCAGATCAGGGAAACAGAATACAT	0.604	0.299	-0.377	0.614	-0.379	1.14	0.585	-0.121	0.313	0.345	-0.151	0.433	1.08	0.118	0.165	0.507	0.222	1.41	0.488	0.706
AGTCAAAGTTCATATAGGTAACGTAAGATATGCT	6.32	5.7	5.15	3.66	2.13	4.62	6.76	6.08	3.4	5.1	0.943	3.97	1.58	0.96	2.46	4.96	5	3.57	1.52	4.69
CAAACTAGGACAAGAGGTCAAAGTCCGCTTCCCG	4.96	5.72	5.89	4.83	1.83	5.48	5.75	6.56	4.76	6.29	5.17	5.25	1.06	0.504	3.1	5.45	2.97	5.92	0.963	4
TAACCAAGGTGAAAGGTCGTTGATGCACGCCTTG	3.72	3.34	0.422	2.69	0.0179	5.18	8.43	8.06	8.2	8.96	2.51	4.83	0.621	0.876	2.72	4.25	0.689	6.11	0.504	3.15
ACAGACAGGTGAGTGATGGTAACTCAGCTGGACG	0.332	0.668	-0.354	-0.409	-0.477	-0.213	0.554	-0.115	-0.0308	-0.212	0.622	0.347	-0.278	-0.268	0.364	-0.415	-0.0348	-0.241	0.249	0.377
